# Assay results published in PubChem BioAssay (Tox21).
# Values joined by “and” are separate entries in the source; they are usually repeats but may differ in a detail not shown here. Identical values can stand only once. Records with an inconclusive call do not appear. A call without a number means that no potency is given here. A number with no mark means an inactive call. Active and inactive are the calls of the source. Unless noted, the call rests on the fitted dose curve; in most records, active means well fitted curve in the direction sought with a large enough effect in the repeat runs; inconclusive means weak or mixed curves; inactive means no such curve, though single readings can be large; an effect the other way counts as inactive or inconclusive.
# Tests used:
# [1] = qHTS assay to identify small molecule antagonists of the thyroid receptor (TR) signaling pathway - cell viability counter screen (AID 743064); further: nearly all actives have a fitted effect of over 50% in size; further: potency means the concentration at half of the fitted maximal effect
# In short: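 Plate GH3.TRE-Luc cells; incubate 4 h at 37 °C; add compound, then T3 to 1 nM final; incubate 23.5 h; add CellTiter-Fluor; incubate 30 min at 37 °C, 5% CO2; read fluorescence.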
# [2] = qHTS assay to identify small molecule antagonists of the thyroid receptor (TR) signaling pathway (AID 743065); further: nearly all actives have a fitted effect of over 55% in size; further: potency means the concentration at half of the fitted maximal effect
# In short: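 GH3.TRE-Luc rat pituitary cells carrying two TR response elements driving luciferase were plated for 4 h, given compound plus 1 nM T3 (final), and incubated 23.5 h at 37 C. ONE-Glo luminescence measured reporter inhibition; CellTiter-Fluor fluorescence tracked cytotoxicity.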
# [3] = system: thyroid hormone receptor (rat, GH3 cells); assay: qHTS assay to identify small molecule agonists of the thyroid receptor (TR) signaling pathway (AID 743066; calls by dose curve)
# [4] = molecular target: Estrogen receptor (Homo sapiens) (UniProt P03372); assay: qHTS assay to identify small molecule antagonists of the estrogen receptor alpha (ER-alpha) signaling pathway (AID 743069; active means well fitted curve in the direction sought with a large enough effect in the signal ratio in the repeat runs, not every such curve was filed as active; the % refers to the signal ratio)
# In short: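 Estradiol-stimulated ER-alpha-UAS-bla HEK293 cells, 18 hr compound exposure at 37C. LiveBLAzer B/G substrate, 2 hr RT, fluorescence read.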
# [5] = molecular target: Estrogen receptor (Homo sapiens) (UniProt P03372); assay: qHTS assay to identify small molecule agonists of the estrogen receptor alpha (ER-alpha) signaling pathway (AID 743075; calls by dose curve;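 further: HEK293 GripTite cells with ER-alpha and UAS-driven beta-lactamase reporter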)
# [6] = molecular target: Estrogen receptor (Homo sapiens) (UniProt P03372); assay: qHTS assay to identify small molecule agonists of the estrogen receptor alpha (ER-alpha) signaling pathway using the BG1 cell line (AID 743079); conditions: BG1Luc4E2 cells, ERE-luciferase agonist, 22 h; activation: at 70.3 µM (top of the series); further: nearly all actives have a fitted effect of over 20% in size
# [7] = qHTS assay to identify small molecule antagonists of the estrogen receptor alpha (ER-alpha) signaling pathway using the BG1 cell line (AID 743080; calls by dose curve;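 further: BG1 cells stimulated with 17beta-estradiol alongside compound; nearly all actives have a fitted effect of over 25% in size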)
# In short: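 Luminescence from a 4×ERE-luciferase reporter in BG1-Luc-4E2 cells served as read-out. Cells, pre-cultured 5 days in stripped-serum phenol-red-free medium, were exposed to compound with 17beta-estradiol co-stimulation for 21.5 h at 37 C.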
# [8] = qHTS assay to identify small molecule antagonists of the estrogen receptor alpha (ER-alpha) signaling pathway using the BG1 cell line - cell viability counter screen (AID 743081);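 further: compound given together with 17beta-estradiol as the ER stimulus; nearly all actives have a fitted effect of over 45% in size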; further: potency means the concentration at half of the fitted maximal effect
# [9] = molecular target: Aromatase (Homo sapiens) (UniProt P11511); assay: qHTS assay to identify aromatase inhibitors (AID 743083); further: nearly all actives have a fitted effect of over 55% in size
# [10] = qHTS assay to identify aromatase inhibitors - cell viability counter screen (AID 743084);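 further: cells stimulated with testosterone during compound exposure; nearly all actives have a fitted effect of over 55% in size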; further: potency means the concentration at half of the fitted maximal effect
# [11] = molecular target: Aryl hydrocarbon receptor (Homo sapiens) (UniProt P35869); assay: qHTS assay to identify small molecule that activate the aryl hydrocarbon receptor (AhR) signaling pathway (AID 743085);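 further: HG2L7.5c1 human HepG2 liver cells with stably integrated DRE-driven firefly reporter; nearly all actives have a fitted effect of over 15% in size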
# In short: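 Steps: seed HepG2-AhR-luc cells; allow 5 h at 37C; pin-transfer test compound or vehicle; incubate 24 h at 37C; add viability dye (30 min, 37C) and read fluorescence; add luciferase substrate (30 min, RT) and read luminescence.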
# [12] = qHTS assay to identify small molecule that activate the aryl hydrocarbon receptor (AhR) signaling pathway - cell viability counter screen (AID 743086); further: nearly all actives have a fitted effect of over 45% in size; further: potency means the concentration at half of the fitted maximal effect
# In short: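 HepG2-AhR-luc (HG2L7.5c1) cells, 4000/well, were preincubated 5 h at 37C, exposed to compound in qHTS format for 24 hr at 37C, then given CellTiter-Fluor for 30 min; viability was read as fluorescence in the reporter wells.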
# [13] = molecular target: Peroxisome proliferator-activated receptor gamma (Homo sapiens) (UniProt P37231); assay: qHTS assay to identify small molecule agonists of the peroxisome proliferator-activated receptor gamma (PPARg) signaling pathway (AID 743094; active means well fitted activation curve with a large enough effect in the signal ratio in the repeat runs, not every such curve was filed as active; the % refers to the signal ratio)
# In short: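 Stably transfected HEK293H cells (GeneBLAzer PPARg UAS-bla) were incubated with test substances for 17 h at 37C after a 5 h pre-incubation; beta-lactamase activity was then detected by FRET substrate fluorescence.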
# [14] = molecular target: Peroxisome proliferator-activated receptor gamma (Homo sapiens) (UniProt P37231); assay: qHTS assay to identify small molecule antagonists of the peroxisome proliferator-activated receptor gamma (PPARg) signaling pathway (AID 743191; calls by dose curve; further: nearly all actives have a fitted effect of over 30% in size; further: potency means the concentration at half of the fitted maximal effect)
# In short: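 GeneBLAzer PPARg UAS-bla HEK293H cells carrying a UAS-driven beta-lactamase reporter were plated at 3000 cells/well, preincubated 5 h at 37C, then given compound for 17 h at 37C; LiveBLAzer B/G FRET substrate was read after 1 h at room temperature.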
# [15] = qHTS assay for small molecule agonists of the antioxidant response element (ARE) signaling pathway (AID 743202; active means well fitted activation curve with a large enough effect in the signal ratio in the repeat runs, not every such curve was filed as active; the % refers to the signal ratio)
# In short: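 Compounds delivered in DMSO to ARE-bla HepG2 cells (2,000 cells/well, pre-incubated 5 h) and left 16 h at 37 C. LiveBLAzer B/G FRET substrate then added for 2 h at RT before fluorescence reading.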
# [16] = qHTS assay for small molecule agonists of the antioxidant response element (ARE) signaling pathway - cell viability counter screen (AID 743203; calls by dose curve; further: nearly all actives have a fitted effect of over 55% in size)
# In short: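 Cells (ARE-bla HepG2, 2,000/well) receive DMSO-dissolved compounds after a 5 hrs rest. Plates incubate 16 hrs at 37C/5% CO2. CellTiter-Glo luminescence is then recorded after 30 min at room temperature.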
# [17] = qHTS assay for small molecule activators of the heat shock response signaling pathway - cell viability counter screen (AID 743209); further: nearly all actives have a fitted effect of over 50% in size
# In short: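 Quantitative HTS format, Tox21 10K library. HeLa cells carrying an HSE-driven beta-lactamase reporter were treated 5 h at 37 C, then assessed for viability by CellTiter-Glo luminescence.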
# [18] = qHTS assay for small molecule activators of the heat shock response signaling pathway (AID 743210; active means well fitted activation curve with a large enough effect in the signal ratio in the repeat runs, with a control signal flat, not every such curve was filed as active; the % refers to the signal ratio;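 further: HeLa cells with beta-lactamase reporter driven by heat shock elements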)
# In short: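 Reporter gene assay: HeLa cells stably bearing an HSE-bla construct, compound treatment 5 h at 37 C, LiveBLAzer substrate 2.5 h at RT, fluorescence intensity.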
# [19] = qHTS assay to identify small molecule antagonists of the estrogen receptor alpha (ER-alpha) signaling pathway - cell viability counter screen (AID 743074; calls by dose curve;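 further: HEK293 cells carrying ER-alpha-UAS-bla reporter stimulated with 17beta-estradiol; nearly all actives have a fitted effect of over 45% in size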)
# [20] = qHTS assay to identify small molecule antagonists of the peroxisome proliferator-activated receptor gamma (PPARg) signaling pathway - cell viability counter screen (AID 743194); further: nearly all actives have a fitted effect of over 55% in size
# In short: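 PPARg-UAS-bla HEK293H cells were plated, rested 5 h at 37 C, then treated with compounds plus rosiglitazone (50 nM final) for 17 h at 37 C; viability was then read by CellTiter-Glo luminescence after 30 min at room temperature.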
# Sequence of Aryl hydrocarbon receptor (Homo sapiens) (P35869 whole entry, looked up): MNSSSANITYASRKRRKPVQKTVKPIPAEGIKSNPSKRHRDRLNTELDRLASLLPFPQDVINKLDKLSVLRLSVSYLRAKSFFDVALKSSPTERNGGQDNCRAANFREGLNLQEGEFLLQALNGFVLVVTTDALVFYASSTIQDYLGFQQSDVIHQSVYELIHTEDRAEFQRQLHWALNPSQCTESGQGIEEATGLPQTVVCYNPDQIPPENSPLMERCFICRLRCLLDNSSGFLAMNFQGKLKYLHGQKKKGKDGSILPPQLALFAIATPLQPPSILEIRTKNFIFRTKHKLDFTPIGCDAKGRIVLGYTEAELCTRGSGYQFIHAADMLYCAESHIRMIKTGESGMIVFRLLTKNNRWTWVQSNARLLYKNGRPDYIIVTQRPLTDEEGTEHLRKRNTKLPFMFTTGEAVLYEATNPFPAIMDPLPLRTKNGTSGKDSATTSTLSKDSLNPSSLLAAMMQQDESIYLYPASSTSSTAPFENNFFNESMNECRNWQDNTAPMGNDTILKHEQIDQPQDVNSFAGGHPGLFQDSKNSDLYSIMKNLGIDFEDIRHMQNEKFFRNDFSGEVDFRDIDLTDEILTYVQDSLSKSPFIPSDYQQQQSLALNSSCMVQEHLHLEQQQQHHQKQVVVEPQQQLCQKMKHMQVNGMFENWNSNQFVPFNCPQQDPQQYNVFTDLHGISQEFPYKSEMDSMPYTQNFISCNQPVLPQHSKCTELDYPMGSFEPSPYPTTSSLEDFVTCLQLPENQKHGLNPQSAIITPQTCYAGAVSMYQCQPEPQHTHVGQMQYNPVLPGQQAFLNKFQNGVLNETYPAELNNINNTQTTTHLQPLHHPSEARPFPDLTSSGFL
# Sequence of Estrogen receptor (Homo sapiens) (P03372 whole entry, looked up): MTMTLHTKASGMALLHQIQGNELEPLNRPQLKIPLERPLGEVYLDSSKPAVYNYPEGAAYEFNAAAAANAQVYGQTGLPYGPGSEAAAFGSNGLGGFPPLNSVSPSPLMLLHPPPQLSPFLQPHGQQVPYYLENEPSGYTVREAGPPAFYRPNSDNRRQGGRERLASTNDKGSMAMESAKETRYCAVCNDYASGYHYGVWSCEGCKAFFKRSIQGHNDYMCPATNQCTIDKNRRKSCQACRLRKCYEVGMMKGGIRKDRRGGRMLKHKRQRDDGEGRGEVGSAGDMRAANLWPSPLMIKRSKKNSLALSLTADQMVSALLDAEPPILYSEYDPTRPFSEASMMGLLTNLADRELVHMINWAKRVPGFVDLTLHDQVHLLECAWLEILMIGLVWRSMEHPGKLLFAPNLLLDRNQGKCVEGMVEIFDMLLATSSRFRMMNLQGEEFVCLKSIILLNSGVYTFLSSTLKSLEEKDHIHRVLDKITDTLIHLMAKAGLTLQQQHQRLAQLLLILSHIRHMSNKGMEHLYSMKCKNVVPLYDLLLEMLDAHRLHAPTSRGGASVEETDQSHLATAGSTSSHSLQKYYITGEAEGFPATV
# Sequence of Aromatase (Homo sapiens) (P11511 whole entry, looked up): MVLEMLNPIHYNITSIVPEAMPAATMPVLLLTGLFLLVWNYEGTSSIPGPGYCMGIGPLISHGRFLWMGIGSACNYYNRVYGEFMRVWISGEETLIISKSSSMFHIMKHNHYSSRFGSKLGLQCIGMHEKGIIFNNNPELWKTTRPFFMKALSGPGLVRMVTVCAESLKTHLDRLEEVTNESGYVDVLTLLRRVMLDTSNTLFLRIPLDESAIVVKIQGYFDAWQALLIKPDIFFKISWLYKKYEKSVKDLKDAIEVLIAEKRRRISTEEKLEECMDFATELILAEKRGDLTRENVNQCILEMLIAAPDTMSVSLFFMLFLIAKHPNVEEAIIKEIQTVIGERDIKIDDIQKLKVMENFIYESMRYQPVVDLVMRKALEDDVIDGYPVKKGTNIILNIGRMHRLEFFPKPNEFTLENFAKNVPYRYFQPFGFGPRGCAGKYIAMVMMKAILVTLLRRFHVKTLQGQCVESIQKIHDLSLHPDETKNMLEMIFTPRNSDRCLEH
# Sequence of Peroxisome proliferator-activated receptor gamma (Homo sapiens) (P37231 whole entry, looked up): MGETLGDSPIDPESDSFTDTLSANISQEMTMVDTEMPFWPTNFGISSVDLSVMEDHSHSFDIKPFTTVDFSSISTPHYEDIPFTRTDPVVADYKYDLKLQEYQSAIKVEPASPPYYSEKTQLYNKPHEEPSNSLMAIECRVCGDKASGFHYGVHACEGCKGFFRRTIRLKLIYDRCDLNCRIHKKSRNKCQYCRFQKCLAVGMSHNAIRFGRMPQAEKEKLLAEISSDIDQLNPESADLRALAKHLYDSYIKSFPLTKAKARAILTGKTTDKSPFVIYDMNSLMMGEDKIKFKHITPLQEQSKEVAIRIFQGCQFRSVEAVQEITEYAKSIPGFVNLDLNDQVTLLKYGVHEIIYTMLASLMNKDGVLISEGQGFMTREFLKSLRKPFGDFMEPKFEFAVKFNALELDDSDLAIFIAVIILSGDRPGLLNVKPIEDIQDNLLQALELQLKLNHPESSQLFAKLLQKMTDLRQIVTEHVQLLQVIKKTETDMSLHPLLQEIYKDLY
SMILES,Potency [1],Potency [2],outcome [3],Potency [4],Potency [5],Potency [6],Potency [7],Potency [8],Potency [9],Potency [10],Potency [11],Potency [12],Potency [13],Potency [14],Potency [15],Potency [16],Potency [17],Potency [18],Potency [19],Potency [20]
C1COCO1,inactive,inactive,inactive,inactive,inactive,inactive,inactive,inactive,inactive,inactive,inactive,inactive,inactive,inactive,inactive,inactive,inactive,inactive,,
CC#N,inactive,inactive,inactive,inactive,inactive,inactive,,inactive,inactive,inactive,inactive,inactive,,,inactive,inactive,inactive,inactive,inactive,inactive
O=C(O)C(Cc1cc(I)c(O)c(I)c1)c1ccccc1 (stereo not given),inactive,inactive,inactive,inactive,inactive,,,inactive,inactive,inactive,inactive,inactive,,37.6 µM (active),inactive,inactive,,inactive,inactive,inactive
CO[C@H]1C=CO[C@@]2(C)Oc3c(C)c(O)c4c(O)c(c5c(c4c3C2=O)=NC2(CCN(CC(C)C)CC2)N=5)NC(=O)/C(C)=C\C=C/[C@H](C)[C@H](O)[C@@H](C)[C@@H](O)[C@@H](C)[C@H](OC(C)=O)[C@@H]1C,29.8 µM (active),29.8 µM (active),inactive,inactive,inactive,inactive,,26.6 µM (active) and 53.3 µM (active),inactive,30 µM (active),inactive,15 µM (active),,,,,inactive,inactive,inactive,inactive
CCC(C(=O)OCCOCCN(CC)CC)c1ccccc1 (stereo not given),inactive,inactive,inactive,inactive,inactive,inactive,,inactive,inactive,inactive,,inactive,inactive,,inactive,inactive,inactive,inactive,inactive,inactive
CCn1cc(C(=O)O)c(=O)c2cc(F)c(N3CCNCC3)nc21,inactive,inactive,inactive,inactive,inactive,inactive,,inactive,inactive,inactive,,inactive,inactive,inactive,inactive,inactive,inactive,inactive,inactive,inactive
Cc1cc(C(=C2C=CC(=Nc3ccc(S(=O)(=O)O)cc3S(=O)(=O)O)C=C2)c2ccc(Nc3ccc(S(=O)(=O)O)cc3)cc2)ccc1N,inactive,inactive,inactive,inactive,inactive,inactive,,inactive,inactive,inactive,inactive,inactive,inactive,inactive,inactive,inactive,inactive,inactive,inactive,inactive
